Common to all, as to design: scale not given: direction of the effect not stated beside the values
Assay [1] deals with Protein translocase subunit SecA (Escherichia coli (strain K12)) (UniProt P10408). Briefly: Assay to Identify E. coli SecA ATPase Inhibitors. Particulars: 30 µM. Type of assay: functional.
Assay [2] addresses T1, Ubiquitin-activating enzyme e1, putative (Leishmania donovani (strain BPK282A1)) (UniProt E9BSI1).
T1 sequence (whole entry): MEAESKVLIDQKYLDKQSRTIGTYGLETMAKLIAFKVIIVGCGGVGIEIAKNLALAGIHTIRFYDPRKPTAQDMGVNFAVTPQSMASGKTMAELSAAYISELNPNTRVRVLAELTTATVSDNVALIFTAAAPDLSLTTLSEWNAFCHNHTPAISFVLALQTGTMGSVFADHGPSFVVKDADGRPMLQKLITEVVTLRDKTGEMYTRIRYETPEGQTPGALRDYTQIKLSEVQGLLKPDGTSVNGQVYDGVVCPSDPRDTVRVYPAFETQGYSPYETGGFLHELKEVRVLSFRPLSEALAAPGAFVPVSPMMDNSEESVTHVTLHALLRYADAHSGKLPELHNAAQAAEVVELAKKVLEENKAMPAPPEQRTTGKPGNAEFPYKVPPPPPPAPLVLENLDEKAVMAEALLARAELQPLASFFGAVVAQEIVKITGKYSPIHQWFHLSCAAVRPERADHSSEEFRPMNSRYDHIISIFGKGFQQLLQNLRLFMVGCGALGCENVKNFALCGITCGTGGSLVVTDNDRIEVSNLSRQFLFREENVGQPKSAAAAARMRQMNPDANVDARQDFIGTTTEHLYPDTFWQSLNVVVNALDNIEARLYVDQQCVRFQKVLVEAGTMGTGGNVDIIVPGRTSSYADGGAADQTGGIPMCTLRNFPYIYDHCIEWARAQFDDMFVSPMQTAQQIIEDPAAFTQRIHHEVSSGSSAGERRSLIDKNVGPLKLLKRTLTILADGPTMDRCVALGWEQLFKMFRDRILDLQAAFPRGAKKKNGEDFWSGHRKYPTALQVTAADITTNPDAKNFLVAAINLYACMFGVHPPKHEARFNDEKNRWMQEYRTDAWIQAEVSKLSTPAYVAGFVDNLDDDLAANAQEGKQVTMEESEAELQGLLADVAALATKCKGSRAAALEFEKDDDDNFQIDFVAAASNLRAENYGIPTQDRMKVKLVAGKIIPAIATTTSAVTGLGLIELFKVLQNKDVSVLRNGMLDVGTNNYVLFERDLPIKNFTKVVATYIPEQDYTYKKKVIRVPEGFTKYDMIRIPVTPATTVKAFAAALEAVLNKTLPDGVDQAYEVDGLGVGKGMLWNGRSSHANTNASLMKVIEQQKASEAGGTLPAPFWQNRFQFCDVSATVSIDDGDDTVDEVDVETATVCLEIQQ
Briefly: Leishmania donovani Ubiquitin Activating Enzyme (LdE1). Type of assay: functional. Particulars: 30 µM.

Assay [3] has as its target Sialic acid-binding Ig-like lectin 9 (Homo sapiens) (UniProt Q9Y336). Briefly: Hs-Siglec9 ALPHAscreen SOP 20170721. Particulars: 10 µM. Background: In Alpha technology, singlet oxygen from a donor bead excites a nearby acceptor bead.
Assay [4] has as its system Trypanosoma cruzi. Nature of the assay: Trypanosoma cruzi phosphomannomutase and mannose-1-phosphate guanylyltransferase assay. Type of assay: functional. Particulars: 10 µM.
The target in assay [5] is T2, Arginase-2, mitochondrial (Homo sapiens) (UniProt P78540).
T2 sequence (whole entry): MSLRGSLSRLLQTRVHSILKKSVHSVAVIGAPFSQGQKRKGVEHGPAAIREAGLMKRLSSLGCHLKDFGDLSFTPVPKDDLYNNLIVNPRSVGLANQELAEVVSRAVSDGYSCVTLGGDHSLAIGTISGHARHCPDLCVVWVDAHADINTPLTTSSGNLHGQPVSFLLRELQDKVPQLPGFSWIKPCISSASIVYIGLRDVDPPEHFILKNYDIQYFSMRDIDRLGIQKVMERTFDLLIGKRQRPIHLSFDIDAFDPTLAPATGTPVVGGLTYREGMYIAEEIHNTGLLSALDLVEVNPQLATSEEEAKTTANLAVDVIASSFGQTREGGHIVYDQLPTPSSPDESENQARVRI
Nature of the assay: in vitro enzyme assay to detect the production of urea directly proportional to the activity of Arginase II. Also: in the data most compounds retested in dose-response had high values. As to conditions: 33.3 µM. The format is functional.

For assay [6], the target named is T3, Proteasome subunit beta (Trypanosoma cruzi) (UniProt O96673).
T3 sequence (whole entry): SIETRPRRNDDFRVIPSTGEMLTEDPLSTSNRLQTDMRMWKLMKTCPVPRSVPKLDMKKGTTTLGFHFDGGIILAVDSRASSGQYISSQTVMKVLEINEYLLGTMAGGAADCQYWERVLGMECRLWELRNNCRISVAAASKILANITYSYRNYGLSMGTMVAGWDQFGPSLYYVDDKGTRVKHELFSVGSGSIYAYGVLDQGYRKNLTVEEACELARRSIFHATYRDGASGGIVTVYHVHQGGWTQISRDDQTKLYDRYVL
Nature of the assay: Trypanosoma cruzi proteasome chymotrypsin-like activity (TcProtChymo) assay. Also: in the data most compounds retested in dose-response had high values. The format is functional. As to conditions: 9.37 µM.

Assay [7] is filed under the species Homo sapiens. Briefly: To identify inhibition of the IFN signalling (Jak-Stat) pathway via expression of an eGFP reporter gene under the control of an IFN-stimulated response element (ISRE) containing MxA promoter. Particulars: 30 µM. Type of assay: functional.
For assay [8], the target named is T4, Tyrosyl-tRNA synthetase, putative (Trypanosoma cruzi (strain CL Brener)) (UniProt Q4DSP6).
T4 sequence (whole entry): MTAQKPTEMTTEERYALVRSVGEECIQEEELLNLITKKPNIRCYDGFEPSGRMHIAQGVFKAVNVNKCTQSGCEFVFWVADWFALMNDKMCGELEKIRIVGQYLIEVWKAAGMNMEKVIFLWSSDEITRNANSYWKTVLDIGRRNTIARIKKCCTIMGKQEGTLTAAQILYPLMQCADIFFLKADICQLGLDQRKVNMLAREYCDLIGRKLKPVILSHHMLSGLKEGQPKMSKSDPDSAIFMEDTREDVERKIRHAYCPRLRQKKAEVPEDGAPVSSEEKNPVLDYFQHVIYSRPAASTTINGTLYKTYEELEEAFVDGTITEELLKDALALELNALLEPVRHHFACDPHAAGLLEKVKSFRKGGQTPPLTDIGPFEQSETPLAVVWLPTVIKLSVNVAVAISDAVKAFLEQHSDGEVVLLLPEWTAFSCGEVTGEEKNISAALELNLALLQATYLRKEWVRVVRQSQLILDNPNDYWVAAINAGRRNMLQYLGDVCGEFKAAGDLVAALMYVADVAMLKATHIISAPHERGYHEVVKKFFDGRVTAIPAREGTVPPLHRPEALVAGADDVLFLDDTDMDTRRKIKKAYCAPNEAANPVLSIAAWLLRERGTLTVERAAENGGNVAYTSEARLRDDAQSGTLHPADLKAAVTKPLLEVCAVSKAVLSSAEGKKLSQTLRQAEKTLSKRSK
Nature of the assay: Trypanosoma cruzi tyrosyl tRNA synthetase (TcYRS) _High Tyrosine SOP. Also: in the data most compounds retested in dose-response had high values. The format is functional. As to conditions: 30 µM.

For assay [9], the target named is T4, Tyrosyl-tRNA synthetase, putative (Trypanosoma cruzi (strain CL Brener)). Briefly: Trypanosoma cruzi tyrosyl tRNA synthetase (TcYRS) SOP. Type of assay: functional. As to conditions: 30 µM.
The target in assay [10] is Chromo domain-containing protein 1 (Saccharomyces cerevisiae (strain ATCC 204508 / S288c) (Baker's yeast)) (UniProt P32657). Briefly: ScCHD-1 Enzyme Inhibition Assay. Also: in the data most compounds retested in dose-response had high values. The format is functional. Particulars: 30 µM.
Chromo domain-containing protein 1 (Saccharomyces cerevisiae (strain ATCC 204508 / S288c) (Baker's yeast)), sequence (P32657 whole entry, the tested form may be a part): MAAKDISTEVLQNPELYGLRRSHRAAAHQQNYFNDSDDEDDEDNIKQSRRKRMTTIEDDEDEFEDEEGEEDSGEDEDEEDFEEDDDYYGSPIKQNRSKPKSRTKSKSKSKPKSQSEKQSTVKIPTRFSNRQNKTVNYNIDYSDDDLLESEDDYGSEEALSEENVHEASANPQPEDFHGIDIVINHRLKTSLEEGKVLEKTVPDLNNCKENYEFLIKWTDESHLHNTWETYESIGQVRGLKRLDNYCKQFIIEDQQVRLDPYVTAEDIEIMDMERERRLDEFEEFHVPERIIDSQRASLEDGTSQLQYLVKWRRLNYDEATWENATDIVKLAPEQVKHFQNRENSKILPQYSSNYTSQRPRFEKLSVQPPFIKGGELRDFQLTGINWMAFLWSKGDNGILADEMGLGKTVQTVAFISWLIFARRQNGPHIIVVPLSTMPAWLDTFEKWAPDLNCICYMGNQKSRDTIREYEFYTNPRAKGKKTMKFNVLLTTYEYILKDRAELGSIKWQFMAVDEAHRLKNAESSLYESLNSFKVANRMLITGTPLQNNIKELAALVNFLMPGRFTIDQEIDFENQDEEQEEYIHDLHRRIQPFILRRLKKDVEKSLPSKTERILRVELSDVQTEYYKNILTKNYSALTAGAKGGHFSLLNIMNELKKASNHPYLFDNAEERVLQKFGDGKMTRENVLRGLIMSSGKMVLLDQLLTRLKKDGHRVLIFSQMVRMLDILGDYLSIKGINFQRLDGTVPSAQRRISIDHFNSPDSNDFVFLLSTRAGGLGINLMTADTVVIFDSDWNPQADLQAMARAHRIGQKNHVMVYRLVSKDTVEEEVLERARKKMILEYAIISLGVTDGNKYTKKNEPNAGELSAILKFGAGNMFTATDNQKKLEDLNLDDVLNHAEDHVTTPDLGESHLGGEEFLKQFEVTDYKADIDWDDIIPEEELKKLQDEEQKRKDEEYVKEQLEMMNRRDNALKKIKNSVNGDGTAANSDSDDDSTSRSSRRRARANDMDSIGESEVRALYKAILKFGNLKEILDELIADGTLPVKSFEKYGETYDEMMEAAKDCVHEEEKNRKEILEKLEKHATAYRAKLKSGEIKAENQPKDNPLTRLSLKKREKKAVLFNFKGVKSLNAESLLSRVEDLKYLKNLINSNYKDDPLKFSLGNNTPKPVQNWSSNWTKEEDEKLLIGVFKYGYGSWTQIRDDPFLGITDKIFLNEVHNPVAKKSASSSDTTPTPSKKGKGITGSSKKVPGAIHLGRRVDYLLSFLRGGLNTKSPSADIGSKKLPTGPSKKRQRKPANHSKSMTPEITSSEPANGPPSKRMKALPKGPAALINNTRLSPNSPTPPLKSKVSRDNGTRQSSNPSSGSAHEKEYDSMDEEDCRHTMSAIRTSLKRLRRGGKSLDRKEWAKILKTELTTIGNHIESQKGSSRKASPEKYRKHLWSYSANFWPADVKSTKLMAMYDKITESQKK

Percent Effect data for eleven compounds are collected here from ChEMBL document CHEMBL3988442, “University of Dundee, Small-Polar-MMV Screening Library” (2021).

For some assays here: Results with a measured potency or affinity are listed apart.

Sialic acid-binding Ig-like lectin 9 (Homo sapiens), sequence (Q9Y336 whole entry): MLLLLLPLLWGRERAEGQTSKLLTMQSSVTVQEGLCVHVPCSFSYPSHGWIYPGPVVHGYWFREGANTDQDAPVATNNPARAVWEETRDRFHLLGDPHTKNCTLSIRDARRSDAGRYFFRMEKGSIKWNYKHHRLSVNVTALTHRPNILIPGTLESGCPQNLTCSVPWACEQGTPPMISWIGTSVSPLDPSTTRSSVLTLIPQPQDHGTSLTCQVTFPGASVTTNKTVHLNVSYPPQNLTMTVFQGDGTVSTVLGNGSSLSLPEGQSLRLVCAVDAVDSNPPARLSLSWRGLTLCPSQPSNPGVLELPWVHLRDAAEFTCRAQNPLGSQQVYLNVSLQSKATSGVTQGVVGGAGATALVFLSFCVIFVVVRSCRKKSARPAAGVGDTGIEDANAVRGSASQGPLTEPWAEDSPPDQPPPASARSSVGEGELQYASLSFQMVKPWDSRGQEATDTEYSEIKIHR
Protein translocase subunit SecA (Escherichia coli (strain K12)), sequence (P10408 whole entry): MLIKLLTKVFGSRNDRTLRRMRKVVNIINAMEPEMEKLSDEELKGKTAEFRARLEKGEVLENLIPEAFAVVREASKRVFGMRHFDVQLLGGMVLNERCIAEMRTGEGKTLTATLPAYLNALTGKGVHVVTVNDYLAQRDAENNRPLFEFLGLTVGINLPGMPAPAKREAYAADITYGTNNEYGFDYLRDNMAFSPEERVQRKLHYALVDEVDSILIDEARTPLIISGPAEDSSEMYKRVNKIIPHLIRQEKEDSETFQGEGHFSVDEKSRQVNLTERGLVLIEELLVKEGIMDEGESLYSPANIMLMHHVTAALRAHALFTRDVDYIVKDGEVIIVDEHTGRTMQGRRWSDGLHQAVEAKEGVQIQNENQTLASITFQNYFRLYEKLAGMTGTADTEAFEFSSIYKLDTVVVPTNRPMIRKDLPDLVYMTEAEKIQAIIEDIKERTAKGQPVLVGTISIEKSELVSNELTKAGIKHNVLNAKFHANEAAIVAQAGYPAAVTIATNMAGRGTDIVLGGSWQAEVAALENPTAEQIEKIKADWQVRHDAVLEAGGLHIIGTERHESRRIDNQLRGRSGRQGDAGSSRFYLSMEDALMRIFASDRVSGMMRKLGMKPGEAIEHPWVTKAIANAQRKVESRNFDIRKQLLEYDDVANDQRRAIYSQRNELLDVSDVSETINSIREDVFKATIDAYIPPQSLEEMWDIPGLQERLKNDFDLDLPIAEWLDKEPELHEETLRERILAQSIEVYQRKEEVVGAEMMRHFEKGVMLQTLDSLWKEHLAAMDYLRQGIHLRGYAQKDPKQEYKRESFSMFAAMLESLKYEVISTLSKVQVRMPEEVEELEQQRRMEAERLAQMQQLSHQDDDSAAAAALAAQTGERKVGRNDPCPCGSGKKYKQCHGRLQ

Regarding `Cc1cnc(N2CCC3(CCN(CC4CC4)C3=O)CC2)nc1`, the Percent Effect in [1] was -0.786%; in [2] it was 16.9%; in assay [3], -3.91%; in assay [4], -4.13%; in [5], 3.65%; in [6] it was 8.84%. Also, the Percent Effect in assay [7] was 17.8%; in [8] it was 8.7%; in [9], 12.5%; in assay [10], -11.4%.

`CNC(=O)c1ccc(CN(C(=O)c2scnc2C)C2CC2)cc1`: the Percent Effect in [1] is -5.91%; in assay [2], -7.69%; in assay [3] it was -10.3%; in assay [4] it was -0.845%; in assay [5], -2.87%; in assay [6], 3.67%. Further, the Percent Effect was 17.5% in assay [7], -3.35% in assay [8], -6.02% in [9] and -4.57% in assay [10].

On to `Cc1noc(C)c1CN(C)C(=O)NC1CCN(c2ncccn2)CC1`, for which the Percent Effect is -4.16% in assay [1]; 10.3% in assay [2]; -17.2% in [3]; 11.7% in assay [4]; -0.82% in assay [5]; 9.64% in assay [6]. The Percent Effect in [7] was 13.1%; in assay [8], 5.26%; in assay [9], 20.5%; in [10] it was -9.27%.

As for `COc1ccccc1CCN(C)C(=O)NC(C)c1nncn1C` (stereo not given), the Percent Effect in assay [1] is -6.85%; in assay [2], 10.7%; in assay [3], 12.9%; in assay [4], -1.21%; in assay [5] it was 0%; in [6] it was 16.2%. In addition, the Percent Effect in assay [7] was -2.26%; in assay [8], 2.63%; in assay [9], 5.13%; in assay [10], -8.54%.

Turning to `COc1cccc2c1OCC(C(=O)N1CCC(N3CCOC3=O)CC1)C2` (stereo not given), the Percent Effect was -6.75% in assay [1]; 13.5% in [2]; 15.6% in assay [3]; 4.95% in assay [4]; 10.8% in [5]; 9.59% in assay [6]. In addition, the Percent Effect in assay [7] was 8.78%; in assay [8], 9.04%; in assay [9], 12.2%; in assay [10], -5.88%.

On to `CCc1nc(C2CCCN2C(=O)CCCn2cccn2)no1` (stereo not given), for which the Percent Effect in assay [1] was -1.9%; in assay [2], 5.2%; in [3], 9.24%; in assay [4] it was 4.66%; in assay [5], 8.4%; in [6] it was 8.25%. For the same compound, the Percent Effect is 4.76% in [7], 1.96% in assay [8], 4.71% in assay [9] and -9.39% in [10].

In the case of `C[C@@H]1CN(C(=O)c2cccs2)C[C@]12CCN(CCN(C)C)C2=O`, the Percent Effect in [1] was -6.68%; in [2], 9.09%; in assay [3], 2.17%; in assay [4], -6.57%; in assay [5], 0.457%; in assay [6], 9.87%. Further, the Percent Effect is 18% in assay [7], 0.966% in assay [8], -5% in assay [9] and -8.48% in assay [10].

Take `NC[C@H]1CC[C@H](C(NC(=O)c2ccccc2)c2ccccn2)CC1` (stereo not given in full): the Percent Effect in [1] is -0.915%; in assay [2] it was 12%; in assay [3] it was -7.17%; in assay [4] it was 4.54%; in assay [5], -2.21%; in assay [6], 13.3%. For the same compound, the Percent Effect in [7] was -1.97%; in [8], 10.6%; in assay [9], 25%; in assay [10], -27.6%.

Regarding `Cc1cccnc1CNCC1(O)CCCN(Cc2ccc(F)cc2)C1=O` (stereo not given), the Percent Effect in [1] was -5.67%; in assay [2] it was 8.11%; in assay [3] it was 19.1%; in assay [4], 9.41%; in assay [5] it was 29.7%; in [6], -0.514%. The Percent Effect in assay [7] is 5.17%; in assay [8], 15.4%; in assay [9], 29.3%; in assay [10], -3.8%.

With `COc1cc(S(=O)(=O)N2CCc3ccc(F)cc32)cc(C(=O)O)c1OC`, the Percent Effect was -7.45% in [1]; 10.7% in [2]; 12.6% in assay [3]; -1.21% in assay [4]; 0% in assay [5]; 6.02% in [6]. Also, the Percent Effect in assay [7] was 4.5%; in assay [8], -3.68%; in assay [9], -5.13%; in assay [10], -15.2%.

As to `CC(=O)NCCC(=O)NCc1cccnc1-n1cnc2ccccc21`, the Percent Effect in [1] is 0.292%; in [2] it was 0%; in assay [3], 2.93%; in [4] it was 6.69%; in assay [5], 12.2%; in assay [6], 1.71%. Further, the Percent Effect in assay [7] was -5.79%; in [8], -0.532%; in assay [9], 2.44%; in assay [10] it was 98.3%.
